We go through 59 compounds from PubChem BioAssay AID504329 (Southern Research Specialized Biocontainment Screening …, 2011).

“And” between values parts separate entries of the source, which are not always exact repeats. Identical values can stand only once. The campaign covered roughly 340,000 compounds. About 1,000 (0.29%) were called active. A selection follows. Potency and affinity values are given separately. Unmarked numbers belong to inactive results. No stated cut-off is given here; in the data, inconclusive means inhibition above about 27% without an active follow-up result; inactive means below that.

The inhibition is the drop in the measured response relative to a control, in per cent.

The test can be described thus: NS1A inhibition, H1N1 influenza, cell based functional assay (AID 504329). The note with it: percent inhibition, at 12.5 µM, hits give high values.
Consider `Cc1cc(C)c2c(c1)-c1c(ssc1=S)C(C)(C)N2C(=O)CSc1nncn1C`, for which the inhibition is 9.33%. For the compound `O=c1[nH]c(=O)n(Cc2ccco2)c(O)c1/C=N/N1CCCCCC1`, the inhibition is 12.8%. For the compound `CCN(CC(=O)Nc1c(F)cccc1F)C(=O)CSCc1c(C)noc1C`, the inhibition was -12.8%. Turning to `COCCn1c(C)cc(C(=O)COC(=O)CNC(=O)c2ccccc2)c1C`, the inhibition is 4.38%. With `O=C(c1cccc(C(F)(F)F)c1)C1CCCN(C(=O)c2cc(C3CC3)[nH]n2)C1` (centres undefined), the inhibition was -9.76%.

With `CS(=O)(=O)Nc1ccc(C(=O)Nc2ccccc2C(=O)NCc2ccco2)cc1`, the inhibition is -1.06%. `O=C(N/N=C/c1cc([N+](=O)[O-])ccc1O)c1cc(-c2ccccc2)nc2ccccc12`: the inhibition was 15.9%. In the case of `Nc1nnc(CC(=O)N/N=C/c2ccc([N+](=O)[O-])cc2)s1`, the inhibition was -6.47%. With `O=C(Cn1cncn1)N/N=C/c1ccccc1Cl`, the inhibition was -0.24%. In the case of `Cc1cc(C(=O)N/N=C/c2ccc([N+](=O)[O-])cc2)c2ccccc2n1` it was 8.83%. In the case of `O=C(CSc1ccccn1)N/N=C/c1cc([N+](=O)[O-])ccc1O`, the inhibition was 21.2%. On to `O=C(CCC(=O)Nc1ccc(Br)cc1)N/N=C/c1cc([N+](=O)[O-])ccc1O`, for which the inhibition is -1.12%.

Regarding `O=C(Cn1cncn1)N/N=C/c1cccc2ccccc12`, the inhibition was -2.86%. In the case of `Nc1nnc(CC(=O)N/N=C/c2cc([N+](=O)[O-])cc(Br)c2O)s1` it was 7.8%; in that of `CC(OC(=O)C12CC3CC(CC(O)(C3)C1)C2)C(N)=O` (centres undefined), -5.93%; in that of `Cc1cc(C)n(-c2ccc(C(=O)Nc3ccc(N4CCOCC4)cc3)cc2)n1`, -0.85%. For `CC(Oc1ccc(Cl)cc1Cl)c1nc(-c2ccc(NC(=O)c3ccncc3)cc2)no1` (centres undefined), the inhibition was 6.94%. As for `CCOC(=O)N1CCN(S(=O)(=O)c2ccc(C)c(C)c2C)CC1`, the inhibition is -2.44%. In the case of `C=C[C@@H]1CN2CCC1C[C@@H]2[C@@H](O)c1ccnc2ccc(OC)cc12` (some centres undefined) it was -0.14% and 2.49%.

For `CCCCOc1ccc(CCC(=O)N/N=C/c2ccco2)cc1`, the inhibition was -16.9%. Turning to `O=c1c(-c2ccnn2-c2ccc(F)cc2)cnc2n1CCS2`, the inhibition was 11.8%. In the case of `O=C(Nc1c2c(nn1-c1ccc(Cl)cc1)CS(=O)(=O)C2)C1CC1` it was -8.81%; in that of `O=C(CSc1nnc(-c2ccc(Cl)cc2)n1-c1ccc(Cl)cc1)N/N=C/c1ccco1`, -4.44%. In the case of `O=C(N/N=C/c1cc(Br)ccc1O)c1cccc(N2CCCC2=O)c1` it was -7.38%; in that of `COc1ccc(N2CC(C(=O)Nc3ccc([N+](=O)[O-])cc3Br)CC2=O)cc1` (centres undefined), -1%; in that of `COc1ccc(N2CC(C(=O)N/N=C/c3ccc([N+](=O)[O-])cc3)CC2=O)cc1` (centres undefined), 3.03%. In the case of `O=C(N/N=C/c1ccc([N+](=O)[O-])cc1)c1cccc(N2CCCC2=O)c1` it was -4.45%; in that of `O=C1NCCCC1C(=O)N/N=C/c1ccccc1[N+](=O)[O-]` (centres undefined), 4.74%. Consider `O=C1NCCCC1C(=O)N/N=C/c1ccccc1O` (centres undefined), for which the inhibition was 1.62%.

On to `COc1ccc(Cl)cc1C(=O)NC1=NCCS1`, for which the inhibition is 3.24%.

Consider `N#Cc1ccc(Oc2ncccn2)cc1`, for which the inhibition is -1.76%. In the case of `CC(=O)Nc1ccc(S(=O)(=O)N(C)CC(=O)OCC(=O)c2cc(C)n(-c3ccc4c(c3)OCO4)c2C)cc1`, the inhibition is 4.97%. In the case of `COc1cc(/C=C2\SC(=O)N(Cc3ccc(F)cc3)C2=O)cc([N+](=O)[O-])c1O` it was 26.1%; in that of `COc1cc(/C=C2\SC(=O)N(c3ccc(Cl)cc3)C2=O)cc([N+](=O)[O-])c1O`, -5.87%. With `CCN(CC)c1ccc(NC(=O)c2ccc3c(c2)OCO3)cc1`, the inhibition was 21.3%. On to `CCN(CC)c1ccc(C(=O)Nc2cccc(F)c2)cc1`, for which the inhibition was 0.06%. As for `Cc1cc(C(=O)OCC(=O)Nc2ccccc2C)c(C)o1`, the inhibition was -4.72%. On to `Cc1c(N=C2C(=O)Nc3ccccc32)c(=O)n(-c2ccccc2)n1C`, for which the inhibition is 11%. On to `Cc1c(N=c2scc(-c3ccccc3)n2C)c(=O)n(-c2ccccc2)n1C`, for which the inhibition was -5.38%. In the case of `Cc1ccc(N2C(=O)CN(Cc3ccccc3)C2=S)cc1C` it was -6.48%; in that of `O=[N+]([O-])c1cc(/C=N\Nc2ccccn2)ccc1Cl`, -4.08%; in that of `O=C(N/N=C/c1ccc(O)c([N+](=O)[O-])c1)c1ccncc1`, 13.6%. The result for `COc1ccc(CC(=O)Nc2cc(S(=O)(=O)N3CCOCC3)ccc2N2CCCC2)cc1OC` reads 2.03%; that for `NC(=O)c1ccc(-c2c(-c3ccccc3)sc3ccccc23)cc1`, -3.51%. As to `CCOC(=O)N1CCC(NC(=O)CCc2c(C)nc3c(c(C)nn3C(C)(C)C)c2C)CC1`, the inhibition is 0.25%.

As to `CNC(=S)NNc1nc(-c2ccccc2)c2cc(Cl)ccc2n1`, the inhibition was 8.4%. As for `Nc1c(Cl)ncnc1N/N=C/c1cccc(O)c1`, the inhibition is 17.6%. In the case of `Nc1c(Cl)ncnc1N/N=C/c1ccc(O)cc1` it was -15.8%; in that of `COc1ccc(/C=N/Nc2ncnc(Cl)c2N)cc1OC`, -17%; in that of `Nc1c(Cl)ncnc1N/N=C/c1ccnc2ccccc12`, -0.57%. Turning to `COc1ccc(/C=N/Nc2nccnc2Cl)c(OC)c1`, the inhibition was -10.3%. On to `COc1ccccc1/C=N/Nc1nccnc1Cl`, for which the inhibition was 4.08%. The result for `Cc1cccc(NC(=S)NCc2ccc(F)cc2)c1C` reads -12.3%; that for `CN1CCN(c2ccc(CNC(=O)c3cc4ccccc4o3)cc2)CC1`, -11.5%. The result for `CCOC(=O)N1CCN(S(=O)(=O)c2ccc(C(=O)Nc3sc4c(c3C(N)=O)CC(C)(C)NC4(C)C)cc2)CC1` reads -1.86%; that for `O=C1NC(=Nc2ccccc2Br)SC1(CO)CO`, -3.43%. As to `COc1cccc(CNc2ccc(S(=O)(=O)Nc3nccs3)cc2)c1O`, the inhibition was -5.98%. As to `CC(=O)NC(CC(=O)O)c1ccccc1` (centres undefined), the inhibition is -5.66%. With `O=C(c1cc(-c2ccc(Cl)cc2)nc2ccccc12)N1CCOCC1`, the inhibition is -19.9%.
